# From PubChem
# Most compounds without a hit are left out; they make up all but 1.5% or so of the library.
# S1P2 ag = S1P2 receptor agonists, primary screen, cell-based | Sphingosine 1-phosphate receptor 2 (Homo sapiens), O95136 | activation, % at 4.5 µM | AID 729, 2007 | 0.46% of 97,000 active | S1P2-expressing cell line, agonist reporter read-out; in the data active = activation above about 16%
# S1P2 blocker = human S1P2 receptor antagonists, primary screen, cell-based. Sphingosine 1-phosphate receptor 2 (Homo sapiens), O95136. cell-based S1P2 antagonist assay, inhibition at 5 uM. inhibition, % at 5 µM. 0.21% of 97,000 active; in the data active = inhibition above about 45%;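 note: CRE beta-lactamase reporter cells expressing human S1P2 stimulated with S1P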
# CD11b adhes enh = enhancers of CD11b/CD18 adhesion to fibrinogen, primary screen, K562 cells, luminescence; Integrin beta-2 (Homo sapiens) + Integrin alpha-M (Homo sapiens), P05107+P11215; ATPlite luminescence; 0.07% of 93,000 active; activation, % at 10 µM;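 active = 10 µM primary screen giving 50% or more activity, confirmed by 40% or more on retest at that dose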
# GALR2 antag = GALR2 antagonists in receptor-expressing cells, primary screen; antagonist mode; inhibition, % at 4 µM; 0.39% of 140,000 active; AID 828, 2007; in the data active = inhibition above about 27%;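 note: cells stimulated with galanin 1-16 at roughly its EC80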
# Target sequence (O43603 whole entry, looked up): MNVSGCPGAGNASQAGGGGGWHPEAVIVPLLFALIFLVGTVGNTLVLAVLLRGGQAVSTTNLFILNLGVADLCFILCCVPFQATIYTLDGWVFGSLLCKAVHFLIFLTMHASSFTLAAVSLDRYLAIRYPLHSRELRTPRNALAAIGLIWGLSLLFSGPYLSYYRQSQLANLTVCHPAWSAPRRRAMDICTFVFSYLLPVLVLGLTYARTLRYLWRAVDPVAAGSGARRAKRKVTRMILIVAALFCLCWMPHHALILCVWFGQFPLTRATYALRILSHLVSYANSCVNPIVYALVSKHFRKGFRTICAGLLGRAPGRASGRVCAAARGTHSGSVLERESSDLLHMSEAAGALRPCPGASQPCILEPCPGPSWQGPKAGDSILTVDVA
# Mac1 fbg inh = inhibitors of CD11b/CD18 adhesion to fibrinogen, primary screen, K562 cells, luminescence; Integrin beta-2 (Homo sapiens) + Integrin alpha-M (Homo sapiens), P05107+P11215; ATPlite luminescence; Mn2+ added to activate the integrin; inhibition, % at 10 µM; 0.54% of 93,000 active;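 active = primary inhibition of 50% or more at 10 µM, then 40% or more on retest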
# GALR2 agonist = GALR2 receptor agonists, primary screen, cell-based; GALR2-expressing cells, agonist activation read-out; activation, % (no concentration beside the values); Galanin receptor type 2 (Homo sapiens), O43603; 0.48% of 140,000 active; AID 803, 2007; in the data active = activation above about 5%, passing the limit was not always enough
# GALR2 agon conf = GALR2 agonists, retest of hits, confirmation, cell-based; GALR2-expressing cells, agonist activation; 10% of 460 active; shares compounds with GALR2 agonist; activation, % at 5.6 µM; in the data active = activation above about 8.4%
# BLA act counter = activators of NFAT-driven beta-lactamase reporter, confirmation, counter-screen for GALR2 agonist project, CHO NFAT-bla cells, FRET readout. shares compounds with GALR2 agonist. activation, % at 5.6 µM. AID 865, 2007. 10% of 460 active. beta-lactamase FRET activation;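 active = activation above the screen-wide mean activation plus 3 SD, cut at about 8% in these data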
# A number is an active result; n = inactive; x = not tested or not shown.
SMILES,S1P2 ag,S1P2 blocker,CD11b adhes enh,GALR2 antag,Mac1 fbg inh,GALR2 agonist,GALR2 agon conf,BLA act counter
CCNC(=O)/C(=C/c1ccco1)NC(=O)/C=C/c1ccccc1,n,n,n,n,n,n,x,x
COc1ccc(C(O)(C(=O)NNc2ccc(C)cc2)c2cccs2)cc1 (stereo unspecified),n,n,n,n,n,n,x,x
O=C(NNc1ccc(C2CCCCC2)cc1)C(O)(c1ccccc1)c1cccs1 (stereo unspecified),n,n,x,n,x,13,n,n
COc1ccc(CNC(=O)c2csc(Cc3ccc(OC)cc3)n2)cc1,n,n,x,n,x,n,x,x
COc1ccc(C2C3=C(Nc4ncnn42)c2ccccc2CCC3)cc1 (stereo unspecified),n,n,n,n,n,n,x,x
COc1ccc(Cc2nc(C(=O)Nc3ccc(Cl)cc3)cs2)cc1,n,n,n,n,n,n,x,x
CCCCCCCCCCCC(=O)N/N=C/c1ccco1,n,n,n,n,n,n,x,x
CCN(CC)S(=O)(=O)c1ccc(C)c(NC(=O)COc2ccc(Cl)cc2Br)c1,x,x,x,n,x,10,n,n
CCOC(=O)c1c(C)nc2sc(C(=O)Nc3ccc(OC)cc3)c(N)c2c1-c1ccc(OC)cc1,n,n,n,n,n,n,x,x
O=C1N/C(=C/c2ccc(N3CCCC3)cc2)C(=O)N1c1ccccc1,x,x,x,n,x,n,x,x
O=C(C1CC(c2ccccc2O)=NO1)N1CCCCC1 (stereo unspecified),n,n,n,n,n,n,x,x
N#Cc1c(SCC(N)=O)nc2c(c1-c1ccc(OCc3ccccc3)cc1)CCCC2,n,n,x,n,x,n,x,x
O=C(NCC1(c2ccccc2)CCCC1)C(=O)NCC1(c2ccccc2)CCCC1,n,n,x,n,x,n,x,x
N=c1oc2ccccc2cc1-c1nc(-c2ccccc2)cs1,x,x,n,n,n,19.7,n,n
COc1ccccc1/C=C(/C(=O)OCC(=O)Nc1cc(C)ccc1C)c1ccccc1,x,x,x,n,x,n,x,x
Cc1cc(=O)oc2cc(OS(C)(=O)=O)ccc12,x,x,x,n,x,n,x,x
CC(C)NC(=O)c1cccc(Br)c1,n,n,n,n,n,n,x,x
CCN(CC)c1ccc(NC(=O)COC(=O)/C=C/c2nc3ccccc3s2)cc1,x,x,n,n,n,n,x,x
CC(=O)NC1=C(N(C)C2CCS(=O)(=O)C2)C(=O)c2ccccc2C1=O (stereo unspecified),x,x,x,n,x,36,n,n
Cn1c(=O)oc2cc(S(=O)(=O)N3CCCC(C(=O)Nc4ccccn4)C3)ccc21 (stereo unspecified),n,n,n,n,n,16.9,n,n
O=S(=O)(Nc1ccc2c(c1)OCO2)c1ccccc1,n,n,n,n,n,34.0,n,n
O=C1C=C(NCc2ccccc2)CCC1,x,x,n,n,n,n,x,x
CC1OC2(OC1C)C(=O)Nc1ccccc12 (stereo unspecified),n,n,n,n,n,24,n,n
Cc1[nH]nc(N=CC2=C(O)CC(C)(C)CC2=O)c1-c1ccccc1,n,n,n,n,n,14.0,n,n
CCN(CC)c1ccc2cc(-c3nc4ccccc4n3C)c(=O)oc2c1,n,69,n,43,n,n,n,n
CCCCNC(=O)c1ccc(Cn2c(=S)[nH]c3c([nH]c4ccc(OC)cc43)c2=O)cc1,x,x,x,n,x,10.3,n,n
CC(C)(C)C(=O)NC(=S)NNC(=O)c1sc2ccccc2c1Cl,x,x,n,n,n,100.8,65.5,107.6
CC1(C)CC(=O)C=C(Nc2ccc(S(N)(=O)=O)cc2)C1,n,n,n,n,n,41,n,n
C=CCNC(=S)NNC(=O)c1cccc(Br)c1,x,x,n,n,n,n,x,x
CCOc1ccc2nc(N3C(=O)/C(=C/c4ccc(Cl)cc4)NC3=S)sc2c1,x,x,n,n,n,n,x,x
